From the supplement of paper PMC12669032
A number with no mark means an inactive call.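 Rule for the calls: active = AUC reduced over 20% with Padj below 0.05 in at least 2 of 3 replicates; inactive = otherwise.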

What was measured:
[1] = test system: Roseburia intestinalis; experiment: growth AUC relative to DMSO control (median of replicates) (fraction); higher = more growth (less inhibition), active = hit call of the paper; details: 20 µM; 24 h
How it was run: (§1)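 Starting at OD600 0.05, gut bacterial monocultures in mGAM were grown anaerobically at 37 °C with 20 µM compound (1% DMSO) under pierced gas-permeable seals. OD600 was read every hour for 24 h, and the lowest OD of each curve was set to 0. Area under the growth curve was normalised to the plate median of solvent-only wells, or to row and column medians on the industrial chemical plate, and the median of three biological replicates grown on separate days is given.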

[2] = test system: Streptococcus salivarius; experiment: as above; details: 20 µM; 24 h
How it was run: as §1

Row | Compound | growth AUC [1] | growth AUC [2]
1 | COC(=O)C(Cl)Cl | 0.918 | 0.985
2 | Cc1cc(Cl)ccc1OCC(=O)O.O.[Na] | 1.02 | 0.986
3 | N#CN=C1SCCN1Cc1ccc(Cl)nc1 | 1.01 | 1.01
4 | OCC1C(CO)C2(Cl)C(Cl)=C(Cl)C1(Cl)C2(Cl)Cl (stereo unspecified) | 0.953 | 0.82
5 | CCCCN(CCCC)N=O | 1 | 1.01
6 | COP(=O)(OC)Oc1ccc(SC)c(C)c1 | 1.02 | 1
7 | c1ccc(-c2ccccc2)cc1 | 1.02 | 0.993
8 | CC1(C)C(/C=C(\Cl)C(F)(F)F)C1C(=O)OC(C#N)c1cccc(Oc2ccccc2)c1 (stereo unspecified) | 0.952 | 0.981
9 | CCCOc1nn(C(=O)[N-]S(=O)(=O)c2ccccc2C(=O)OC)c(=O)n1C.[Na+] | 0.992 | 0.981
10 | Clc1ccc(Cl)c(Cl)c1Cl | 0.999 | 1.04
11 | C=CCOC(Cn1ccnc1)c1ccc(Cl)cc1Cl.O=S(=O)(O)O (stereo unspecified) | 0.261 (active) | 0.953
12 | CS(=O)(=O)c1cc(C(F)(F)F)ccc1C(=O)c1cnoc1C1CC1 | 1.03 | 1.01
13 | COP(=S)(OC)Oc1ccc([N+](=O)[O-])cc1 | 0.917 | 0.968
14 | O=P(OC(CCl)CCl)(OC(CCl)CCl)OC(CCl)CCl | 0.949 | 0.969
15 | Cc1cnc2c(C(=O)O)c(Cl)ccc2c1 | 0.937 | 0.969
16 | CCOP(=O)(NC(C)C)Oc1ccc(S(C)(=O)=O)c(C)c1 (stereo unspecified) | 1.09 | 0.999
17 | Oc1ccccc1-c1ccccc1 | 0.939 | 1.04
18 | CCOP(=O)(SC(C)CC)SC(C)CC (stereo unspecified) | 1.01 | 1.01
19 | CO/N=C(/C1=NOCCO1)c1ccccc1Oc1ncnc(Oc2ccccc2Cl)c1F | 0.997 | 1.04
20 | O=C1C2(Cl)C3(Cl)C4(Cl)C(Cl)(Cl)C5(Cl)C3(Cl)C1(Cl)C5(Cl)C24Cl (stereo unspecified) | 0.0478 (active) | 0.0301 (active)
21 | CON(C)C(=O)Nc1ccc(Cl)c(Cl)c1 | 0.925 | 0.945
22 | CC(Cc1ccc(C(C)(C)C)cc1)CN1CCCCC1 (stereo unspecified) | 0.976 | 1
23 | ClC1=C(Cl)C2(Cl)C3C4C=CC(C4)C3C1(Cl)C2(Cl)Cl (stereo unspecified) | 0.987 | 0.995
24 | COP(=S)(OC)Oc1cc(Cl)c(Cl)cc1Cl | 0.966 | 0.994
25 | O=C1OCC2C1C1(Cl)C(Cl)=C(Cl)C2(Cl)C1(Cl)Cl (stereo unspecified) | 0.975 | 0.986
26 | CCCCCCCCCc1ccc(O)cc1 | 0.897 | 0.927

Row | Compound | growth AUC [1] | growth AUC [2]
27 | C#CCOS(=O)OC1CCCCC1Oc1ccc(C(C)(C)C)cc1 (mixture of isomers) | 0.956 | 1.03
28 | CCOC(=O)C(C)OC(=O)c1cc(Oc2ccc(C(F)(F)F)cc2Cl)ccc1[N+](=O)[O-] (stereo unspecified) | 0.78 (active) | 0.903
29 | Nc1cnn(-c2ccccc2)c(=O)c1Cl | 1.1 | 1.1
30 | CC1(C)[C@H](/C=C(\Cl)C(F)(F)F)[C@@H]1C(=O)O[C@@H](C#N)c1cccc(Oc2ccccc2)c1 | 0.919 | 0.957
31 | Cc1cc(Cl)ccc1N=CN(C)C.Cl | 0.994 | 0.99
32 | O=c1ccc(=O)[nH][nH]1 | 1.01 | 0.965
33 | COCCN(C(=O)CCl)c1c(C)cccc1C | 0.96 | 0.957
34 | CCc1cccc(CC)c1N(COC)C(=O)CCl | 0.988 | 0.981
35 | CNC(=O)Oc1cc(C)cc(C(C)C)c1 | 1.06 | 0.935
36 | [Cl][Sn]([c]1ccccc1)([c]1ccccc1)[c]1ccccc1 | 0.0424 (active) | 0.859
37 | CC(C)N1C(=O)N(c2ccccc2)CSC1=NC(C)(C)C | 1.02 | 0.953
38 | CNC(=O)Oc1ccccc1OC(C)C | 1.01 | 0.98
39 | CNC(=O)ON=C(C)C(C)SC (stereo unspecified) | 0.949 | 0.924
40 | COC(=O)C(C)(Cl)Cl | 1.12 | 0.979
41 | CCC/C(=N\OCC)C1=C(O)CC(CC(C)SCC)CC1=O (stereo unspecified) | 1 | 1.01
42 | CP(=O)(O)CC(=O)O | 1.09 | 0.998
43 | CS(=O)(=O)c1ccc(C(=O)C2C(=O)CCCC2=O)c(Cl)c1COCC(F)(F)F | 0.964 | 0.974
44 | CC(C)C1(C)N=C(c2ncccc2C(=O)O)NC1=O (stereo unspecified) | 0.97 | 0.931
45 | Cc1ccc(NC(=O)c2snnc2C)cc1Cl | 0.925 | 0.962
46 | CC(Cc1ccc(C(C)(C)C)cc1)CN1C[C@@H](C)O[C@@H](C)C1 (stereo partly specified) | 1.06 | 0.999
47 | C=CCNC(=O)c1c([Si](C)(C)C)sc(C)c1C | 1.03 | 1
48 | CNc1nc(C)c(C)c(OC(=O)N(C)C)n1 | 0.951 | 1.03
49 | COP(N)(=S)Oc1ccccc1C(=O)OC(C)C (stereo unspecified) | 1.07 | 0.991
50 | CNC(=O)Oc1cccc2c1OC(C)(C)O2 | 1.01 | 1
51 | O=C1c2ccccc2C(=O)N1SC(Cl)(Cl)Cl | 0.99 | 1.01
52 | CNC(=O)O/N=C/C(C)(C)S(C)(=O)=O | 1.02 | 1.04

Row | Compound | growth AUC [1] | growth AUC [2]
53 | CCOP(=S)(Oc1cnc(C(C)(C)C)nc1)OC(C)C (stereo unspecified) | 1.01 | 0.994
54 | Clc1ccc(C2(Cn3cncn3)CC(Br)CO2)c(Cl)c1 (stereo unspecified) | 0.99 | 0.988
55 | CCSC(C)CC1CC(=O)C(/C(CC)=N/OC/C=C/Cl)=C(O)C1 (mixture of isomers) | 1.01 | 0.919
56 | Cc1cc(C)nc(Nc2ccccc2)n1 | 0.999 | 0.995
57 | CCCCOC(=O)[C@@H](C)Oc1ccc(Oc2ccc(C#N)cc2F)cc1 | 0.997 | 0.954
58 | CC(Oc1ccc(Oc2ccc(Cl)cc2Cl)cc1)C(=O)O (racemic) | 0.989 | 0.934
59 | CNC(=O)Oc1ccc(N(C)C)c(C)c1 | 0.949 | 0.992
60 | C[Si](Cn1cncn1)(c1ccc(F)cc1)c1ccc(F)cc1 | 0.853 | 0.988
61 | N#Cc1nn(-c2c(Cl)cc(C(F)(F)F)cc2Cl)c(N)c1SC(F)(F)F | 0.558 (active) | 0.75 (active)
62 | CSC1=N[C@@](C)(c2ccccc2)C(=O)N1Nc1ccccc1 | 0.997 | 1.01
63 | COCCOC(=O)C(C#N)(C(=O)c1ccccc1C(F)(F)F)c1ccc(C(C)(C)C)cc1 (stereo unspecified) | 1.02 | 0.917
64 | O=C(O)COc1nc(Cl)c(Cl)cc1Cl | 1.01 | 1.01
65 | CNC(=O)ON=C(CSC)C(C)(C)C | 1.02 | 1.02
66 | CCOc1ccccc1OS(=O)(=O)NC(=O)Nc1nc(OC)cc(OC)n1 | 0.92 | 0.966
67 | CC(C)=NOCCOC(=O)[C@@H](C)Oc1ccc(Oc2cnc3cc(Cl)ccc3n2)cc1 | 1.05 | 0.966
68 | COP(=O)(OC)Oc1ccc(S(C)=O)c(C)c1 (stereo unspecified) | 1.01 | 1.01
69 | Cc1ccccc1[N+](=O)[O-] | 0.969 | 1.01
70 | Fc1ccc(C2(Cn3cncn3)OC2c2ccccc2Cl)cc1 (stereo unspecified) | 1.03 | 0.966
71 | COP(=S)(Oc1cc(Cl)c(Br)cc1Cl)c1ccccc1 (stereo unspecified) | 1.04 | 1.05
72 | N#Cc1sc2c(=O)c3ccccc3c(=O)c=2sc1C#N | 1 | 0.908
73 | CC(C)OC(=O)C(C(=O)OC(C)C)=C1SCCS1 | 1.06 | 1.02
74 | COC(=O)c1ccccc1S(=O)(=O)NC(=O)N(C)c1nc(C)nc(OC)n1 | 0.998 | 1.01
75 | CCCN(CC1CC1)c1c([N+](=O)[O-])cc(C(F)(F)F)cc1[N+](=O)[O-] | 1.06 | 1.03
76 | CS(=O)(=O)c1ccc(C(=O)C2C(=O)CCCC2=O)c(Cl)c1 | 1.04 | 0.994
77 | Cc1cc(C(C#N)c2ccc(Cl)cc2)c(Cl)cc1NC(=O)c1cc(I)cc(I)c1O (stereo unspecified) | 0.15 (active) | 0.0175 (active)
78 | COCC(=O)N(c1c(C)cccc1C)C(C)C(=O)OC (stereo unspecified) | 1.01 | 0.986
